In all, about 31,000 sequences went through this assay and about 1,400 (4.5%) were called active. The sample as a whole holds a higher share of actives than the screen did. A number with no mark means an inactive call.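 How the source made its calls: active means median seed-adjusted z-score above 1 or below -1; inactive means the rest.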
Test: Novel Modifiers of Survival Motor Neuron (SMN) Protein: Gene Identification via Genome-wide siRNA Screen;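 further: luminescence tracks full-length SMN protein made from the SMN2 reporter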
Details: HEK293T SMN2-luciferase reporter, siRNA knockdown, 72 h; actives lie on both sides
Outline: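 Steps: spot 1 pmol siRNA, add Lipofectamine RNAiMax in serum-free DMEM, seed HEK293T SMN2–luciferase reporter cells; incubate 72 h at 37 °C; add ONE-Glo; normalize luminescence to control siRNA, log10, MAD. Candidates: |MAD| > 1.0.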

Sequence	median seed-adjusted z-score
GCUUACUACACUUUUCUAATT against G6PC2	-0.0362
GGUCAAUUCAGUGAAGAUATT against ARL8B	-0.477
GGAAUAUGCAUAUCAUGGATT against LNPEP	-0.386
CAGUGGAUAUCUUGACCUATT against LDHA	0.401
AGAUCUACAUCGUGAUGAATT against CDC2L1	-1.14 (active)
GUGUCUCCAUAGUACGAGATT against ELP3	0.321
GACUGGUUAUUACGUCUUATT against SYNJ1	0
CAUCAUUACCAGAGCUACATT against RLN1	0.0637
GGAUGACAUUAGCAGGUAUTT against ERCC6	0.0421
CCUCACACUUGAUUCAGUUTT against RPP38	0.07
GCUCCUGUAUGAAUGCAAUTT against FBP2	0
CCGUUGCUCUAUCUUCGUATT against SETBP1	0.0232
CGAUUACGCUUCAGAGAUATT against PTP4A2	-1.45 (active)
GAACCAACCUGUCAAGUGATT against SELL	0.554
GAAGGUGGAUUGCAACAAATT against GPX6	0.35
GCAAGGUUUAAUGAACAAATT against GTF2E1	1.76 (active)
GAAUCAAGAAUUAAAGACATT against PIPOX	1.06 (active)
GGCUCAACAUACAUCAGAATT against ZNF350	0.133
GCAUAUAUCAAGAAUUCAATT against CLIC4	-0.498
CCCGGAUUGUUCCUACUGATT against ALG9	-0.267
ACCGCUUCAUGUCUGCGUATT against SF3A2	-1.7 (active)
CAUUUAGUGUACAUUCAAATT against ZNF665	1.13 (active)
GAAGAUUGCUAAUGACAAUTT against GOT1	0.0103
GCACGCGGCUAUACAAUCATT against SLC25A34	-0.256

Sequence	median seed-adjusted z-score
UCAUGUAUGUGGGAGCCAATT against SNCG	-0.169
GCACUAUCCAGUUUGUGGATT against TUBA3E	-0.35
CCUUAAUCCUUUGUUAACATT against KPNA6	-1.54 (active)
GCCUAUUAUGGACAACAAUTT against IKZF2	0.514
CCAACAAGGUAGACCCAUUTT against PSMC5	-1.06 (active)
ACAGGAUUCCAGAAAUGGATT against REG1A	0.596
GCGUAGUUAUAGAAGUAGATT against RBMX2	-0.585
GCAUGUCCCGAAAACAAGATT against KLF7	0.393
GAAGAGAACUUCUGCCGUATT against MST1	-1.47 (active)
GAAUUGGAGUGAUUCGAAUTT against NETO2	-0.136
GGACCACAAUGUACGGAAATT against ATP13A5	0.241
CAACUGUUCCAACAACAAUTT against HAVCR1	-0.306
CCACCGAUUUGAUCCCAAATT against NAPSA	-0.336
GCAUUUUGCAUAUCCACCATT against TRMT12	0.352
GGCUUCAGGUUAUAGUCAATT against OTX2	-0.00351
GCCGAAUUGUUUCUAGUUATT against PIN1	0.156
GGAUAGUUUUUCGAAUUAATT against MYO9A	-0.567
GGAUCGUGGUUGCAGGGAUTT against DNASE1	-0.35
GAAAGGCAGUUUUCGUAAATT against NXF3	0.672
CCAUAACCUUAUUGACGCATT against LRFN4	-0.076
GCGUGGACCCAAAUCAAUATT against KARS	-0.152
CUAUAAUUCCAGAGCAUAATT against KLF5	-0.338
CAACAGCAAUUACACCGAUTT against TMPRSS13	0.0584
GCUUUAUAAGUGUAGCGAATT against ZNF749	0.911

Sequence	median seed-adjusted z-score
GGCAUUAUGUGAAGGCGAATT against SMC5	0.0666
GACCCGUACUUCAUGAAGATT against SF3A2	-1.7 (active)
CCGGAAUUUUUGACAAGAATT against PTGS2	-0.21
GGAAAUAUGCGGCUACGGATT against NADSYN1	0.217
CAUUUAUGACAAUCGGAUATT against OGT	0.411
GCGGAACACGAAGAAGUAATT against TMPRSS11E	0.0512
GCAGCAUCAAUGUCUGGAATT against SLC6A8	-0.0673
GGUCUACUUCUACUACAAUTT against UTY	-0.538
AGCUUAUGCAUUUGGCAAATT against APBA3	-0.119
GGCUUGGAUCAAUCUAAGATT against HNRNPL	1.04 (active)
AGUUCCCUUUGUAACCAUATT against ZNF669	0.175
GGAAGAGACUUUGUCCACATT against BIRC7	-1.44 (active)
GCCUGAUUCUGAGUGAUGATT against SPTLC2	0
CAGUAGAUGUGGAAAAGGATT against PTK2B	1.71 (active)
AAAUCGAUCAGAUCAACAATT against CDC2L1	-1.14 (active)
UGCUUAUGAUCAACAUUUATT against LSM3	-1.36 (active)
GGAUCGUAAAAAUAGCAAATT against DGKA	-1.36 (active)
CAAAGACCCUUUAUUCGAATT against BTBD10	0.695
GGACUUGGAUUCGAGGAUATT against COL15A1	0.161
GGGAUAAAUUUGACGUGGATT against SPAG1	0.413
GACUCUAUGCUGAUAAUGATT against ADIPOQ	0.557
CAGUGUUCGUUCAACCCUATT against ZNF665	1.13 (active)

— PubChem BioAssay AID1347426 (Functional Genomics Laboratory (NCATS/FGL), 2020)
